High-throughput results from PubChem BioAssay.
GPT2 inh – GPT2 alanine aminotransferase inhibition; Q8TD30; Recombinant GPT2, coupled pyruvate oxidase/HRP Amplex Red fluorescence; Potency, µM (series often up to 57.7 µM), usual class: inhibitors; actives 0.25% (n = 100,000); AID 1671188; further: nearly all actives have a fitted effect of over 60% in size
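Fluorescence of coupled pyruvate oxidase/HRP/Amplex Red system (50uM Amplex, 30 min, dark) reports pyruvate formed by GPT2. Enzyme reaction: 10ng/uL GPT2, 2mM L-alanine, 250uM a-KG, 30 min room temperature, pH 7.5; 50uM AOA control.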
3T3 cytotox – cytotoxic compounds in NIH 3T3 cells; Potency, µM (titrated, usually from 96.7 µM), usual class: inhibitors; actives 4.3% (n = 94,000); NIH 3T3 viability, CellTiter-Glo ATP luminescence, 48-72 h; further: nearly all actives have a fitted effect of over 55% in size
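Mouse fibroblast NIH 3T3 cells, 400 per well, received compound via pintool and were incubated for 48 or 72 hr prior to CellTiter-Glo ATP luminescence measurement.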
NPR1 antag – antagonists of human natriuretic peptide receptor Npr1; HEK293 hNpr1 GloSensor cGMP, ANP-stimulated luminescence; Potency, µM (series often up to 46.3 µM), hits mostly inhibitors; actives 1.6% (n = 76,000); calls by dose curve; further: nearly all actives have a fitted effect of over 60% in size
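HEK293 cells stably expressing human Npr1 and cGMP GloSensor pGS-40F, loaded 2 h with 2% GloSensor reagent, given compound 30 min at room temperature. Luminescence read before and 20 min after 0.1 nM hNppA.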
HEK293 tox – kills HEK 293 cells. HEK 293 viability, ATP luminescence (CellTiter-Glo), 48-72 h. Potency, µM (highest dose often 115 µM), actives largely listed as inhibitors. actives 6.6% (n = 94,000). AID 1345083; further: nearly all actives have a fitted effect of over 60% in size
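Read-out: CellTiter-Glo ATP luminescence. Cells: HEK 293, 250 cells/well. Exposure: 48 or 72 hr, 37 degree Celsius.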
Luciferase inh – inhibitors of firefly (Photinus pyralis) luciferase. Potency, µM (titrated, usually from 115 µM), hits mostly inhibitors. purified P. pyralis luciferase, luminescence, biochemical. AID 1347043. P08659. actives 2.5% (n = 76,000); further: nearly all actives have a fitted effect of over 65% in size
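Biochemical qHTS: compound (6-point titration) added to 10uM D-luciferin plus 10uM ATP in Tris acetate pH 7.5 buffer with Mg, Tween-20 and BSA, then purified enzyme at 10nM; light output imaged.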
NPR1 antag cnf – hNpr1 antagonism, confirmation assay; shares compounds with NPR1 antag; HEK293 hNpr1 cGMP GloSensor luminescence, ANP-stimulated; Potency, µM (series often up to 57.6 µM), most hits filed as inhibitors; actives 76% (n = 1,400); calls by dose curve; further: nearly all actives have a fitted effect of over 70% in size
Npr2 selectivity – selectivity test of Npr1 antagonists against human Npr2; AID 1347046; Potency, µM (top dose mostly 57.6 µM), actives largely listed as inhibitors; actives 67% (n = 1,400); shares compounds with NPR1 antag; HEK293 hNpr2 GloSensor cGMP luminescence, CNP-stimulated; calls by dose curve; further: nearly all actives have a fitted effect of over 70% in size
FLuc inh counter – FLuc enzyme inhibition, Npr1 counter-screen. purified FLuc enzyme, luminescence, Km substrate. shares compounds with NPR1 antag. actives 0.7% (n = 1,400). Potency, µM (series often up to 57.6 µM), most hits filed as inhibitors. AID 1347047
GloSensor cGMP – counter-screen for Npr1 antagonists: GloSensor control cell line; shares compounds with NPR1 antag; HEK293 GloSensor cGMP, SNP-stimulated, luminescence; Potency, µM (doses to about 57.6 µM), most hits filed as inhibitors; actives 69% (n = 1,400); AID 1347051; calls by dose curve; further: nearly all actives have a fitted effect of over 70% in size
Hits are given with their value; n = inactive; u = inconclusive; x = no result given; [ ] = another dose, or the depositor's remark. Rows were chosen to be rich in hits. Some 10% of all compounds tested hit in one or more screens of this group. Unless noted, the call rests on the fitted dose curve; in most records, active means well fitted curve in the direction sought with a large enough effect; inconclusive means small, poorly fitted or top-dose-only effect, or another doubt; inactive means no such curve, though single readings can be large; an effect the other way counts as inactive or inconclusive.

SMILES | GPT2 inh | 3T3 cytotox | NPR1 antag | HEK293 tox | Luciferase inh | NPR1 antag cnf | Npr2 selectivity | FLuc inh counter | GloSensor cGMP
Cc1cccc(-c2cnc3[nH]cc(CC(=O)N4CCOCC4)c3c2)c1 | n | u | 13µM | u | n | 13µM | 25µM | n | 9.9µM
Cc1nc(N2CCN(C(=O)c3ccc(C#N)cc3)CC2)cc(C(F)(F)F)n1 | n | n | n | n | n | x | x | x | x
COc1ccc(-c2cnc([C@@H]3COCCN3Cc3ccccc3)[nH]2)cc1 | n | u | n | u | n | x | x | x | x
O=C(NC1CCN(c2ccnc3ccnn23)CC1)c1cc(F)ccc1Br | n | u | x | u | x | x | x | x | x
Cc1cc(F)ccc1NC(=O)c1cc2n(n1)CC(c1ccc(Cl)cc1)OC2 (centres undefined) | n | u | 16µM | u | n | 27µM | 22µM | n | 24µM
O=C(CC1CCCCC1)N1CCC(c2noc(COc3ccc(F)cc3)n2)CC1 | n | u | 7.08µM | u | n | 12.2µM | 13.7µM | n | 13.7µM
COc1cccc(CNC(=O)c2ccc(Cn3ccn4nc5c(c4c3=O)CCCC5)cc2)c1 | n | n | n | u | n | x | x | x | x
COc1cc(F)cc(-c2cnc3[nH]cc(CC(=O)N4CCOCC4)c3c2)c1 | n | u | 6.3µM | u | n | 3.1µM | 18µM | u | 7.9µM
O=C(Nc1ccc(F)cc1)c1cc2n(n1)CC(c1ccc3c(c1)OCO3)OC2 (centres undefined) | n | u | 13µM | u | n | 22µM | 34µM | n | u
O=C(c1cocn1)N1CCNc2cnc(Nc3cccc(C(F)(F)F)c3)nc2C1 | n | u | 32µM | 71µM | n | 35µM | 35µM | n | 31µM
Nc1nc(NCc2ccc(Cl)cc2Cl)cc(C2CC(O)C2)n1 (centres undefined) | n | u | 7.1µM | u | n | 11µM | 19µM | n | 9.7µM
C=CCN(C)C(=O)[C@@H]1Cc2c[nH]c3cccc(c23)[C@H](CC(C)C)N1 | n | u | n | u | n | x | x | x | x
O=c1cc(-c2cccnc2)oc2c(NCC3CCOCC3)nccc12 | n | u | n | n | n | x | x | x | x
FC(F)(F)C1CN(c2ccnc3ccc(Cl)cc23)CCO1 (centres undefined) | n | u | 11.2µM | 39.8µM | n | 21.7µM | 21.7µM | n | 21.7µM
O=C(c1ccc(-c2ncc3cnc(-c4cccc(F)c4)cn23)cc1)N1CCc2cccnc21 | n | 31.6µM | 17.8µM | 10µM | n | 14µM | 14µM | n | 17.7µM
CNC(=O)N1CCCC(c2nc(CCOCC3CCCC3)no2)C1 (centres undefined) | n | n | u | u | n | u | u | n | u
O=C(Cc1c[nH]c2ncc(-c3ccc(Oc4ccccc4)cc3)cc12)N1CCOCC1 | n | u | 10µM | 56µM | n | 13µM | 18µM | u | 11µM
O=C(Cc1c[nH]c2ncc(-c3ccccc3Oc3ccccc3)cc12)N1CCOCC1 | u | u | 14µM | 50µM | n | 13µM | 22µM | n | 13µM
CCCc1cc(C(=O)N2CCC(=O)N(Cc3ccccc3)C(CC)C2)ccn1 (centres undefined) | n | u | 11.2µM | u | n | 9.68µM | 12.2µM | n | 10.9µM
Cc1nn2c(c1-c1ccccc1C(N)=O)N(CCCc1ccccc1)CCC2 | n | 11µM | 1.1µM | 11µM | n | 2.8µM | u | n | 3.5µM
O=C(c1ccc(F)cc1)N1CCC(Cc2nc(-c3ccccc3)no2)CC1 | n | u | 5.01µM | u | n | 4.85µM | 6.11µM | n | 5.44µM
COc1ccc(-c2[nH]nc3ncc(-c4ccc([S+](C)(=O)[O-])cc4)nc23)cc1F | n | u | n | u | n | x | x | x | x
Cc1ccc(NC(=O)c2cc3n(n2)CC(c2ccc4c(c2)OCO4)OC3)cc1Cl (centres undefined) | n | u | u | u | n | u | u | n | n
CN1C(=O)Cc2ccccc2C1C(=O)N1CCN(c2ccc(F)cc2)CC1 (centres undefined) | n | n | n | n | n | x | x | x | x
O=C(Nc1ccc(F)cc1)N1Cc2[nH]cnc2C[C@H]1c1nc(-c2ccc(F)cc2)no1 | n | u | n | u | u | x | x | x | x
SMILES | GPT2 inh | 3T3 cytotox | NPR1 antag | HEK293 tox | Luciferase inh | NPR1 antag cnf | Npr2 selectivity | FLuc inh counter | GloSensor cGMP
CO[C@@H](Cc1ccc(OCCc2nc(-c3ccccc3)oc2C)c2ccsc12)C(=O)O | n | x | x | x | x | x | x | x | x
COC(=O)C1=C(C)N=C2SC=C(CC(=O)N3CCC(C)CC3)N2C1c1cccc(OC)c1 (centres undefined) | n | u | u | 40µM | n | u | 19µM | n | n
COc1ccc(-n2nc3n(c2=O)CCN(Cc2cccn2C)C3)cc1 | n | n | x | u | x | u | u | u | u
CC(C)(Oc1nn(Cc2cccc(Cl)c2)c2ccccc12)C(=O)NCCc1cnc[nH]1 | n | u | 22µM | u | n | 28µM | 25µM | n | 25µM
CC(=O)N1CCC(CC(=O)N2C[C@@H](Oc3ccccc3)C[C@H]2C(=O)NC2CC2)CC1 | n | n | x | n | x | x | x | x | x
CCC(C)C(=O)N1CCC2(CC1)NCCc1c2[nH]c2ccc(OC)cc12 (centres undefined) | n | n | n | u | n | x | x | x | x
CC(C)N1C[C@H](O)C[C@H]1c1nc(-c2ccc(F)cc2)no1 | n | n | n | u | u | x | x | x | x
N#Cc1cccc(CN[C@H]2CO[C@H]3[C@@H]2OC[C@H]3OC(=O)Nc2ccc(Oc3ccccc3)cc2)c1 | n | u | 18µM | u | n | 22µM | 22µM | n | 19µM
O=C(C[C@H]1NC(=O)c2ccccc2NC1=O)Nc1nc(-c2cccs2)cs1 | n | u | n | u | n | x | x | x | x
O=C(Nc1cccc(C(F)(F)F)c1)c1cc(-c2ccc[nH]2)n[nH]1 | n | n | n | n | u | x | x | x | x
O=C(NC1CCCCC1)O[C@@H]1CO[C@H]2[C@@H]1OC[C@@H]2Nc1nccc(-c2cccs2)n1 | n | 112µM | 10µM | u | n | 5µM | 7.9µM | n | 7µM
O=C(CCC1CCCC1)N1CCC(Cc2nc(C3CCOCC3)no2)CC1 | n | u | 10µM | u | n | 12.2µM | 17.2µM | n | 12.2µM
O=C(CCC1CCN(C(=O)c2ccoc2)CC1)N1CCC(Cc2ccccc2)CC1 | n | u | n | u | n | u | n | n | u
CC(=O)N1CC(C(=O)NC(C)c2ccccc2)CC(c2cccc(C)c2)C1 (centres undefined) | n | n | n | n | n | x | x | x | x
